# Bioassay records deposited in PubChem BioAssay by The Scripps Research Institute Molecular Screening Center.
# Hits are enriched below; roughly 3.4% of the tested compounds scored in any of these assays.
# TEAD-YAP inh – TEAD-YAP interaction inhibition, primary screen, TEAD-YAP interaction inhibitor project, luminescence, HEK-TIYL cells; TEAD-Gal4/YAP UAS-luciferase luminescence; 640,000 compounds, 1.4% hits; inhibition, % at 9.12 µM; AID 1259422, 2018; in the data active means inhibition above about 32%;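 further: 0% = median of test compound wells and 100% = reference inhibitor wells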
# MITF primary – MITF inhibitors, primary screen, biochemical, AlphaScreen, human. inhibition, % at 2.6 µM. Microphthalmia-associated transcription factor (Homo sapiens), O75030. 650,000 compounds, 0.91% hits. AlphaScreen MITF homodimerization, bead proximity signal; in the data active means inhibition above about 50%;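 further: 0% = vehicle wells with protein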
# GPR151 activ – activators of human GPR151, primary screen, cell-based, PathHunter beta-arrestin, luminescence; G-protein coupled receptor 151 (Homo sapiens), Q8TDV0; activation, % at 11.2 µM; PathHunter beta-arrestin GPR151 cells; 650,000 compounds, 1% hits; AID 1508602, 2020; in the data active means activation above about 4.9%;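 further: 0% = median of compound wells and 100% = cells with positive control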
# Target sequence (Q8TDV0 whole entry, looked up): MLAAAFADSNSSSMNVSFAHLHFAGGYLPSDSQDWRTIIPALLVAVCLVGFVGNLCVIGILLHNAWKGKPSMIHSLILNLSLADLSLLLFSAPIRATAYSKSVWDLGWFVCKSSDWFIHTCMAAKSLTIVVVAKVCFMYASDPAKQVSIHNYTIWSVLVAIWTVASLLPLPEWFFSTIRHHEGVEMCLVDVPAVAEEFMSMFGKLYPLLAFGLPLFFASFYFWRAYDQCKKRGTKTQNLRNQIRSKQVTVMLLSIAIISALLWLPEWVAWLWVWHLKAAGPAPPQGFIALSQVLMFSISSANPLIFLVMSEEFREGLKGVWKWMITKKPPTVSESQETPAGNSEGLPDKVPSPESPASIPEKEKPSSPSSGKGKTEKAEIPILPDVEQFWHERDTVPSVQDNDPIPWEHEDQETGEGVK
# FBW7 act – FBW7 E3 ligase activators, primary screen, biochemical, AlphaScreen, human; normalized activity (activation), % at 26.1 µM; F-box/WD repeat-containing protein 7 (Homo sapiens), Q969H0; AlphaScreen FBW7–phospho-cyclin E peptide binding, activator screen; 650,000 compounds, 0.13% hits; AID 1259310, 2017; in the data active means normalized activity above about 1.9%;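 further: purified mutant Fbw7 with reduced substrate affinity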
# An asterisk follows results filed as active.
SMILES,TEAD-YAP inh,MITF primary,GPR151 activ,FBW7 act
O=C(NCCN1CCOCC1)c1nn2c(c1Cl)NC(c1ccc(Br)cc1)CC2C(F)(F)F (configuration not stated),-2,-2,0,0
CCOC(=O)c1c(NC(=O)/C=C/C(=O)O)sc(C)c1-c1ccc(Cl)cc1,41*,10,0,0
Nc1nonc1N=NN(CC(=O)Nc1c(Cl)cccc1Cl)c1nonc1N,-3,8,-1,0
Cc1cc(CN2CCc3c(nc(N4CCOCC4)[nH]c3=O)C2)c(C)n1CC1CCCO1 (configuration not stated),-11,20,0,0
CCN(CC)c1ccc(/C=C/C23NC(=O)CCN2c2ccc(C)cc2C3(C)C)cc1 (configuration not stated),52*,40,2,-1
CS(=O)(=O)c1ncc(Cl)c(C(=O)C(C#N)c2nc3ccccc3s2)n1 (configuration not stated),74*,4,0,0
N#CC1=C(N)Oc2c([nH]c(=O)[nH]c2=O)C1c1cccc([N+](=O)[O-])c1 (configuration not stated),4,10,0,-1
COc1cc(/C=N/n2cnnc2)ccc1OCc1cccc(C(=O)O)c1,78*,37,-7,0
CNC(=O)c1ccccc1Nc1cc(Nc2ccc3[nH]c(=O)oc3c2)ncc1C(F)(F)F,33*,11,1,0
Cc1ccc2nsnc2c1S(=O)(=O)Nc1ccc(C(=O)O)cc1,-8,8,-1,0
CCN1CCN(C(=O)CCCOc2ccccc2)CC1,43*,-1,0,0
COc1ccc(C(=O)Oc2ccc(C=C3C(=O)NC(=O)NC3=O)cc2OC)cc1,8,9,-2,-1
CN(C)c1ccc(N2C(=O)c3ccc4c5c(ccc(c35)C2=O)C(=O)N(c2ccc(N(C)C)cc2)C4=O)cc1,-9,10,-1,0
Cc1sc2ncnc(NCCC3=CCCCC3)c2c1C,44*,2,0,0
CCc1nc(SCc2ccc(Cl)cc2Cl)c(C#N)c2c1CCCC2,1,7,-1,2.2*
O=C(CSc1nc2ccc(NC(=O)c3ccccc3C(=O)O)cc2s1)NCc1ccccc1,41*,5,-1,0
CCn1c(O)c(/C=C2\C=Nc3ccc(Br)cc32)sc1=O,-9,15,1,0
CCCCCc1nnc(NC(=O)C2CCCO2)s1 (configuration not stated),-52,-8,-1,0
Cc1ccc(Cl)cc1N=Cc1nc(-c2ccc([N+](=O)[O-])cc2)oc1O,-4,10,0,1
CCOc1ccc(NC(=O)c2cccc3ccccc23)c([N+](=O)[O-])c1,43*,25,-2,0
COc1ccc(C2=NN(c3cc(Cl)ccc3Cl)C(c3ccc(Cl)cc3)C2)cc1 (configuration not stated),1,-1,0,0
COc1ccc(NC(=O)c2sc3ncnc(N4CCN(c5ccccc5OC)CC4)c3c2C)c(OC)c1,-3,6,0,0
CCOc1ccc(-n2c(=S)sc3c(=O)n(-c4ccc(C)cc4)c(SCC(=O)Oc4ccccc4F)nc32)cc1,4,10,-1,0
COc1ccccc1N1CCN(C(=O)c2c(-c3ccccc3)noc2C)CC1,44*,-4,2,0
Cc1ccc(-c2nc(CS(=O)CC(=O)NCC3CCCO3)c(C)o2)cc1 (configuration not stated),-3,3,0,1.9*
SMILES,TEAD-YAP inh,MITF primary,GPR151 activ,FBW7 act
Cc1ccc(NC(=O)COc2c(C)cccc2C)c(Br)c1,-17,21,-1,2.5*
Cc1ccccc1C1(CC(=O)N2CCC(O)CC2)CC(=O)N(Cc2ccccc2)C1=O (configuration not stated),-8,-3,1,0
CCN(c1ccc(C)c(C)c1)S(=O)(=O)c1ccc2c(c1)oc(=O)n2C,16,6,-1,0
CCOc1ccc(CC(=O)Nc2ccccc2)cc1OCC,-12,-7,-1,0
Cc1ccc(NC(=O)CCN2CCC(C)CC2)cc1,10,12,-1,2.3*
CC1=CC(C)(C)N(S(C)(=O)=O)c2ccc(OS(C)(=O)=O)cc21,1,7,1,0
COc1cc(/C=C(/C#N)C(=O)Nc2ccc(O)cc2)ccc1O,47*,17,1,0
Cc1nnc(SCC(=O)N2c3cc(C)c(C)cc3-c3c(ssc3=S)C2(C)C)s1,3,17,0,0
CCC(=O)Oc1ccc2c(c1)O/C(=C\c1cccc(OC)c1)C2=O,87*,-5,-1,0
CCN(CC)c1nc(Nc2ccccc2)nc(Nc2nc3ccccc3n2C)n1,-3,4,-1,1
Cc1ccc(/C=N/NC(=O)c2nc3nc(C)cc(C)n3n2)cc1,-14,-7,-1,0
CCOC(=O)c1sc(NC(=O)c2ccco2)c(SC#N)c1C,34*,5,-1,0
CCOC(=O)C1=C(C)N=c2s/c(=C/c3cc(OC)c(OC)cc3Br)c(=O)n2C1c1ccc(OC)cc1 (configuration not stated),3,22,-2,0
Fc1ccc(-c2cc(C(F)(F)F)nc(NCc3cccnc3)n2)cc1,40*,14,0,0
COc1ccc(-c2nc(NCc3cccnc3)c3ncn(C(C)C)c3n2)cc1,4,11,4,1
Cc1cc(C(F)(F)F)nc(SCc2ccc(C(=O)NNC(=O)c3ccccc3C)o2)n1,38*,0,-1,0
Cc1cc(C(=O)COC(=O)c2ccccc2[N+](=O)[O-])c(C)n1CC(F)(F)F,95*,5,-11,0
COc1ccc(-c2ncc(C(N)=O)s2)cc1,49*,-6,-7,0
CN(C)c1cccc(Nc2nc(NC3CC3)c3ncn(-c4ccsc4)c3n2)c1,33*,0,0,0
CC(C)n1cnc2c(NCc3ccccc3)nc(NCc3ccc4c(c3)OCO4)nc21,3,5,1,0
COCCNC(=S)NNC(=O)CSCc1ccccc1Br,1,21,1,2.8*
CN1CCN(c2ccc(-c3nc4ccc(C(N)=O)cc4s3)cc2)CC1,44*,-1,0,0
N#C/C(=C\c1cccc(O)c1)C(=O)Nc1ccc(F)cc1,-14,-1,1,0
Cc1cc(Nc2ccc(N3CCOCC3)cc2)nc(Nc2cccc(N(C)C)c2)n1,54*,3,-1,0
CN1CCN(c2ccc(-c3cccc(C(=O)NCc4nc5ccccc5[nH]4)c3)cc2)CC1,68*,3,3,0
SMILES,TEAD-YAP inh,MITF primary,GPR151 activ,FBW7 act
CCc1ccccc1NC(=O)CN1C(=O)C(C)(C)Oc2ccc(C(=O)NC(C)C)cc21,11,9,0,0
Cc1ccc(Cc2cnc(NC(=O)COc3ccccc3C)s2)cc1,17,10,0,0
CC(C)C(=O)Nc1c2c(nn1-c1ccc(Oc3ccccc3)cc1)CSC2,-10,-15,0,0
COCCn1nnnc1C(C(C)C)N1CCN(Cc2ccccc2)CC1 (configuration not stated),0,4,0,0
Oc1ccccc1-c1cn2cc(Cl)ccc2n1,-41,9,-2,0
O=c1c(Nc2ccc(F)c(Cl)c2)c(-c2ccccc2)c1=O,-3,5,2,0
CC(C)C(NC(=O)/C(=C\c1ccc(Br)cc1)NC(=O)c1ccccc1)C(=O)O (configuration not stated),2,-1,1,0
